Screens deposited in PubChem BioAssay by several laboratories.
An excerpt weighted towards active compounds, which were near 2% of everything screened.
PKA-R1A activ: activators of PKA-R1A complex; activation, % at 11.4 µM; hit rate 0.083% among 340,000; P00514+P68181; PKA-R1A dissociation, Cy5-IP20 fluorescence polarization; scaled: DMSO 0%, 113 µM cGMP 100%; AID 504707;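 active = percent activation above the mean of all tested compounds plus 3 SD, cut at about 19% in these data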;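 note: higher means more PKAc released from R1A so a rise in polarization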
PKA-R2B act: activates the human PKA-R2B holoenzyme complex; P22694+P31323; PKA-R2B holoenzyme dissociation, Cy5-IP20 fluorescence polarization; R2B truncated from residue 108, S112A mutant; 0% DMSO only, 100% 113 µM cGMP; activation, % at 11.4 µM; hit rate 0.079% among 340,000;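 active = activation above a cutoff set at the mean over all compounds plus 3 SD, cut at about 18% in these data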;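 note: higher means more holoenzyme dissociation and a rise in polarization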
Target sequence (P31323 whole entry, looked up, other chains not shown, the tested form may be a part): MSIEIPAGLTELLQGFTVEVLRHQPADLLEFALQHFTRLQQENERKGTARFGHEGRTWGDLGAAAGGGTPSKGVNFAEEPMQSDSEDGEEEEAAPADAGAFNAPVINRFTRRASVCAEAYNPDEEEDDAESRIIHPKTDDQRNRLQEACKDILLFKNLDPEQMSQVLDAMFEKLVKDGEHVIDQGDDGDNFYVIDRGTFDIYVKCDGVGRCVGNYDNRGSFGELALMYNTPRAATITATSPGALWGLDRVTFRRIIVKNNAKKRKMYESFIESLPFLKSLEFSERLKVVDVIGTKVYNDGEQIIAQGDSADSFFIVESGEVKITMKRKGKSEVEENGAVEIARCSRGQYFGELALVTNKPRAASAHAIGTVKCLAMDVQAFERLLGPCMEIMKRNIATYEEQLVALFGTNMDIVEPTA
MsrA inhibitor: inhibits bovine methionine sulfoxide reductase A | hit rate 0.75% among 360,000 | purified bovine MsrA, absorbance read-out | AID 651718 | inhibition, % at 15.5 µM; in the data active = inhibition above about 4.5%;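 note: 0% = vehicle wells with enzyme and 100% = reference inhibitor wells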
bovine MsrA act: activates bovine MsrA enzyme | purified bovine MsrA, absorbance read-out | activation, % at 10.6 µM | hit rate 0.3% among 360,000 | AID 602163; in the data active = activation above about 7.5%;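 note: 0% = vehicle and 100% = reference activator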
Mot1-301 SUMO: blocks SUMOylation pathway, rescuing yeast Mot1-301 growth; S. cerevisiae Mot1-301 growth rescue, ATP luminescence, 38.5C; percent above DMSO median, 100 means doubled; growth rescue, % at 18.8 µM; hit rate 1% among 320,000; AID 2716;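 active = every valid replicate shows activation above 250% relative to neutral control wells; inactive = the rest, any valid replicate at or below 250%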;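 note: OY570 slx delta 5 strain wells were the positive control but not used for scaling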
The depositor's hits bear a star.

What do the screens show for `CCCSc1ccc([C@H]2N[C@@](C)(C(=O)OC)[C@H]3C(=O)N(C)C(=O)[C@@H]23)cc1`?
PKA-R1A activ: -3; PKA-R2B act: 5; MsrA inhibitor: -1; bovine MsrA act: -4; Mot1-301 SUMO: 21

Results for CCCN1CCN(CCCNC(=O)CCCn2nc(C)c3sc4ccccc4c3c2=O)CC1 ?
PKA-R1A activ: 1; PKA-R2B act: -6; MsrA inhibitor: 1; bovine MsrA act: -2; Mot1-301 SUMO: 352*

Results for COc1ccc(NC(=O)c2cc(C3CCCCN3S(=O)(=O)c3c(C)noc3C)on2)c(C)c1 (stereo unspecified) ?
MsrA inhibitor: 0; bovine MsrA act: -3

How did CCc1ccc(C(=O)NNc2ccc(F)cc2F)cc1 do in these assays?
PKA-R1A activ: 4; PKA-R2B act: 7; MsrA inhibitor: 1; bovine MsrA act: 3; Mot1-301 SUMO: 339*

Results for COc1cccc(CNC(=O)[C@H]2CCCN2C(=O)[C@H]2CCCN2C(=O)c2cccc(F)c2)c1 ?
MsrA inhibitor: -1

What do the screens show for `Brc1ccc2[nH]c3c(N4CCc5ccccc5C4)ncnc3c2c1`?
Mot1-301 SUMO: 344*

How did Cc1cc(C)cc(NC(=S)NCCN(C2CCCCC2)C2CCCC2)c1 do in these assays?
PKA-R1A activ: -14; PKA-R2B act: -3; MsrA inhibitor: 0; bovine MsrA act: 2; Mot1-301 SUMO: 430*

Results for CNC[C@H]1OCc2cnnn2CCCC(=O)N([C@@H](C)CO)C[C@@H]1C ?
MsrA inhibitor: 3

What do the screens show for `CCCCNC(=O)C[C@H]1C[C@@]2(C(=O)OC)C(=C[C@H](C(C)C)O[C@@H]2C2CC2)N(Cc2ccccc2)C1=O`?
MsrA inhibitor: 0

How did O=C(Nc1ccc(Nc2cccnc2)cc1)c1c[nH]c2ccccc12 do in these assays?
MsrA inhibitor: 1

How did Cc1nn(C)cc1CN(C)S(=O)(=O)c1cccc([N+](=O)[O-])c1 do in these assays?
PKA-R1A activ: 2; PKA-R2B act: 7; MsrA inhibitor: -1; bovine MsrA act: -1; Mot1-301 SUMO: 550*

Results for O=C(O)Cc1ccc(NC(=O)C2CC=CCC2C(=O)O)cc1 (stereo unspecified) ?
Mot1-301 SUMO: 625*

Results for O=C(NC(=S)Nc1ccccc1Cl)c1ccco1 ?
PKA-R1A activ: 1; PKA-R2B act: -7; MsrA inhibitor: 0; bovine MsrA act: -3; Mot1-301 SUMO: 355*

Results for COc1ccc(N2C(=O)c3n[nH]c(C(C)C)c3C2c2ccc(F)cc2)cc1 (stereo unspecified) ?
MsrA inhibitor: -1

What do the screens show for `O=C(Nc1cccnc1)c1cccnc1Cl`?
PKA-R1A activ: 4; PKA-R2B act: 1; MsrA inhibitor: 0; bovine MsrA act: -2; Mot1-301 SUMO: 339*

What do the screens show for `COc1cc(OC)c(NC(=O)C(Sc2nc(C)cc(C)c2C#N)c2ccccc2)cc1Cl` (stereo unspecified)?
MsrA inhibitor: 1

How did COc1ccc(N(CC(C)C)S(=O)(=O)c2nnc(NC(=O)c3ccco3)s2)cc1 do in these assays?
PKA-R1A activ: -5; PKA-R2B act: -1; MsrA inhibitor: 5.3*; bovine MsrA act: -8; Mot1-301 SUMO: -6

Results for COCCN=C1Sc2ccccc2[C@@H]2C[C@H]3[C@H](CON3C)CN12 ?
MsrA inhibitor: 1

Results for Oc1ccccc1-c1cc(-c2ccccc2)n[nH]1 ?
PKA-R1A activ: 3; PKA-R2B act: -6; MsrA inhibitor: 0; bovine MsrA act: -1; Mot1-301 SUMO: 338*

How did O=S(=O)(c1ccccc1)N1CCCc2nc(-c3ccccc3)ccc21 do in these assays?
MsrA inhibitor: 0

How did Nc1ccccc1Oc1ncc(C(F)(F)F)cc1Cl do in these assays?
PKA-R1A activ: -5; PKA-R2B act: -9; MsrA inhibitor: 0; bovine MsrA act: -2; Mot1-301 SUMO: 275*

How did O=C(CN1CCCC1)NN=C(c1ccccc1)c1ccccc1 do in these assays?
PKA-R1A activ: 1; PKA-R2B act: -8; MsrA inhibitor: 0; bovine MsrA act: -8; Mot1-301 SUMO: 392*

How did O=C(N/N=C\C=C\c1ccco1)c1cc(-c2ccc3ccccc3c2)n[nH]1 do in these assays?
PKA-R1A activ: -8; PKA-R2B act: 3; MsrA inhibitor: 2; bovine MsrA act: -6; Mot1-301 SUMO: 594*

What do the screens show for `CCOC(=O)CSc1ccc(S(=O)(=O)N2CCCCC2)cc1[N+](=O)[O-]`?
PKA-R1A activ: -3; PKA-R2B act: -5; MsrA inhibitor: 0; bovine MsrA act: -3; Mot1-301 SUMO: -10

How did Cn1cc(C(=O)N/N=C/C(Br)=C\c2ccccc2)ccc1=O do in these assays?
PKA-R1A activ: 9; PKA-R2B act: 7; MsrA inhibitor: 5.4*; bovine MsrA act: -4; Mot1-301 SUMO: -36

How did COC(=O)c1cc2c(c3c4cc(OC)ccc4n(S(=O)(=O)c4ccc(C)cc4)c13)C(=O)N(C)C2 do in these assays?
MsrA inhibitor: 0

Results for O=C(N/N=C/c1ccccn1)c1ccco1 ?
PKA-R1A activ: 4; PKA-R2B act: 2; MsrA inhibitor: 0; bovine MsrA act: 0; Mot1-301 SUMO: 4

Results for C[C@H]1CN([C@@H](C)CO)C(=O)CCCn2nncc2CO[C@@H]1CN(C)Cc1ccc2cccnc2c1 ?
MsrA inhibitor: 0

What do the screens show for `CC1(C2CC2)NC(=O)N(CC(=O)Nc2cc(S(=O)(=O)N3CCCCC3)ccc2Cl)C1=O` (stereo unspecified)?
PKA-R1A activ: 1; PKA-R2B act: -2; MsrA inhibitor: 1; bovine MsrA act: -5; Mot1-301 SUMO: 3

How did COCC(=O)N1CCCC(CNS(=O)(=O)c2ccc(OC)cc2)C1 (stereo unspecified) do in these assays?
PKA-R1A activ: -19; PKA-R2B act: 4; MsrA inhibitor: 2; bovine MsrA act: -1; Mot1-301 SUMO: 670*

What do the screens show for `CC(=O)OC(C=C(C)C)C/C(C)=C/COc1c2ccoc2cc2oc(=O)ccc12` (stereo unspecified)?
PKA-R1A activ: -7; PKA-R2B act: 0; MsrA inhibitor: 13*; bovine MsrA act: -8

What do the screens show for `CN1CCN(C(=O)c2ccccc2NC(=O)CCN2C(=O)c3ccccc3C2=O)CC1`?
PKA-R1A activ: -9; PKA-R2B act: 11; MsrA inhibitor: -1; bovine MsrA act: -5; Mot1-301 SUMO: 336*

Results for CCOC(=O)C1=CCN(S(=O)(=O)c2ccc(Cl)cc2)C1c1cccc(Cl)c1 (stereo unspecified) ?
MsrA inhibitor: 1

Results for COC(=O)N1C[C@H](OCc2ccc3c(c2)OCO3)[C@H]2C[C@@H]1c1ccccc1O2 ?
MsrA inhibitor: 0

How did COc1ccc(NC(=O)c2cc(C3CCCCN3C(=O)c3ccc(Cl)cc3)on2)c(C)c1 (stereo unspecified) do in these assays?
MsrA inhibitor: 0; bovine MsrA act: -2
